Data from PubChem BioAssay (Tox21).
Where “and” joins values, the source holds several entries; their conditions need not be identical. Identical values can stand only once. Results filed as inconclusive are left out. Calls of active or inactive are those of the source. Unless noted, calls follow the shape of the dose curve; as a rule, active = well fitted curve in the direction sought with a large enough effect in the repeat runs; inconclusive = weak or mixed curves; inactive = no such curve, though single readings can be large; an effect the other way counts as inactive or inconclusive.

How the values were obtained:
[1] = qHTS assay to identify small molecule agonists of the androgen receptor (AR) signaling pathway in the presence of an antagonist - cell viability counter screen (AID 1259379); also: nearly all actives have a fitted effect of over 25% in size; also: potency is read from the fitted curve at half-maximal effect
Method in brief: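 MDA-kb2 cells (MMTV-luciferase, AR/GR), 3,000/well, 5 h attachment, then 3.0 µM nilutamide (final) and compounds at 15 concentrations. Viability by CellTiter-Fluor fluorescence after 16 h at 37 °C, 0% CO2, in the reporter wells.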

[2] = qHTS assay to identify small molecule agonists of the estrogen receptor beta (ER-beta) signaling pathway - cell viability counter screen (AID 1259380); also: nearly all actives have a fitted effect of over 30% in size; also: potency is read from the fitted curve at half-maximal effect
Method in brief: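 ER-beta-UAS-bla HEK293T cells in medium with 2% charcoal-stripped FBS, pre-incubated 6 hr, then treated 16 hr at 37C. Cytotoxicity read in the same wells by CellTiter-Glo luminescence after 30 min at room temperature.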

[3] = qHTS assay to identify small molecule antagonists of the estrogen receptor beta (ER-beta) signaling pathway - cell viability counter screen (AID 1259382); also: series mostly up to about 92 µM; nearly all actives have a fitted effect of over 55% in size
Method in brief: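 ER-beta-UAS-bla HEK293T cells in 2% charcoal-stripped FBS medium, treated with compound plus 1 nM 17-beta-estradiol for 16 h at 37C. Viability read by CellTiter-Glo luminescence after 30 min at room temperature in the same wells.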

[4] = qHTS assay to identify small molecule agonists of the estrogen receptor alpha (ER-alpha) signaling pathway in the presence of an antagonist - cell viability counter screen (AID 1259386);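 also: cells exposed to compounds for 22 h at 37 °C before the viability read; nearly all actives have a fitted effect of over 30% in size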; also: potency is read from the fitted curve at half-maximal effect
Method in brief: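 Cell viability in VM7Luc4E2 cells (endogenous full-length ER-alpha) measured by CellTiter-Fluor fluorescence in the same wells as the luciferase screen. Cells pre-cultured 5 days in charcoal-stripped serum, then treated 22 h with compounds at 15 concentrations plus 10.0nM ICI-182,780.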

[5] = target: Progesterone receptor (Homo sapiens) (UniProt P06401); assay: qHTS assay to identify small molecule agonists of the progesterone receptor (PR) signaling pathway (AID 1346784; calls by dose curve; also: nearly all actives have a fitted effect of over 30% in size)
Chain of Progesterone receptor (Homo sapiens) (P06401 whole entry, looked up): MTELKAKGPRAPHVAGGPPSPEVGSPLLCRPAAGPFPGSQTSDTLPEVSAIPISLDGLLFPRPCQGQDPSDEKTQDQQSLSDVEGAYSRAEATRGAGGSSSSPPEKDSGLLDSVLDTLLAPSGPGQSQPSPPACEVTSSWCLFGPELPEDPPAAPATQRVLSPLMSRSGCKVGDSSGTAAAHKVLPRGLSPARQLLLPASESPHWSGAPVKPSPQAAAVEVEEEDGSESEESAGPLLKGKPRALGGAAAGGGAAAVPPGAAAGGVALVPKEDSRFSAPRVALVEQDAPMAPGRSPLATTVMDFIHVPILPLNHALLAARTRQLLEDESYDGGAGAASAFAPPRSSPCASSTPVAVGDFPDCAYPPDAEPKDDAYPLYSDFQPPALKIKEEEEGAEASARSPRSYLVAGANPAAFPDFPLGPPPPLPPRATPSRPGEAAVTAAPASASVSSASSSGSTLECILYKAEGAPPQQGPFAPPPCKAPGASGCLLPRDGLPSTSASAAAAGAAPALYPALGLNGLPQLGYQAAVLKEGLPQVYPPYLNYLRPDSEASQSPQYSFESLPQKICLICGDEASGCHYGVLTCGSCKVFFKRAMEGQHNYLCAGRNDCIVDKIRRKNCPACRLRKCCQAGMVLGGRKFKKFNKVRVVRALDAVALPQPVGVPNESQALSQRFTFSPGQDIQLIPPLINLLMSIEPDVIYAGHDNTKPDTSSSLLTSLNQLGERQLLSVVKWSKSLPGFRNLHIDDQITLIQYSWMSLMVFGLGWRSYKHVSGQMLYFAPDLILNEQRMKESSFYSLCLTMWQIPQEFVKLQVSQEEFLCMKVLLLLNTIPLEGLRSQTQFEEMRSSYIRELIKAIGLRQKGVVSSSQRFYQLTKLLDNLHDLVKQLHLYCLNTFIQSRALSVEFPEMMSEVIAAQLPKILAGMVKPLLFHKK
Method in brief: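 Agonist mode, quantitative HTS format in a HEK 293T line expressing a UAS-controlled beta-lactamase reporter; 16 hr compound exposure at 37C in 2% charcoal-stripped FBS, then LiveBLAzer B/G FRET fluorescence.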

[6] = qHTS assay to identify small molecule antagonists of the progesterone receptor (PR) signaling pathway - cell viability counter screen (AID 1346798); also: series mostly up to about 92 µM; nearly all actives have a fitted effect of over 50% in size
Method in brief: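 Same-well multiplex: after 16 hr at 37C with compound and R5020 stimulation, HEK293T cells carrying a UAS-bla reporter received LiveBLAzer substrate (2 hr RT), then CellTiter-Glo (30 min RT) for luminescent viability.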

[7] = qHTS assay to identify small molecule agonists of the progesterone receptor (PR) signaling pathway - cell viability counter screen (AID 1346799; calls by dose curve; also: nearly all actives have a fitted effect of over 45% in size)
Method in brief: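 Counter screen for cytotoxicity: compound-treated PR-UAS-bla HEK293T cells (16 hr, 37C, 5% CO2) were assayed with CellTiter-Glo, luminescence measured after 30 min at room temperature.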

[8] = qHTS assay to identify small molecule antagonists of the TGF-beta/Smad signaling pathway - cell viability counter screen (AID 1346824); also: nearly all actives have a fitted effect of over 50% in size
Method in brief: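 SBE-bla HEK 293T cells, incubated overnight, then compound plus 0.25 ng/mL TGF-beta1 (stock added) for 5 hr at 37 C. Viability was read in the same wells by CellTiter-Glo luminescence after 30 min at room temperature.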

[9] = qHTS assay to identify small molecule agonists of the TGF-beta/Smad signaling pathway - cell viability counter screen (AID 1346829); also: top concentration of the series differs between compounds; nearly all actives have a fitted effect of over 45% in size
Method in brief: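 After overnight seating at 37 C and 5% CO2, reporter cells got compounds for 5 hr and FRET substrate for 2 hr; cell viability then came from CellTiter-Glo luminescence.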

[10] = qHTS assay to identify small molecule agonists of the TGF-beta/Smad signaling pathway (AID 1346859; active = well fitted activation curve with a large enough effect in the signal ratio in the repeat runs, not every such curve was filed as active; the % refers to the signal ratio; also: series mostly up to about 77 µM)
Method in brief: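 Smad-responsive beta-lactamase reporter cells (HEK 293T) received compounds from DMSO stocks after overnight attachment, were incubated 5 hr, then treated 2 hr with FRET substrate before dual-emission fluorescence measurement (405 nm excitation).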

[11] = target: Thyrotropin-releasing hormone receptor (Homo sapiens) (UniProt P34981); assay: qHTS assay to identify small molecule antagonists of the thyrotropin-releasing hormone receptor (TRHR) signaling pathway (AID 1346877; active = well fitted inhibition curve with a large enough effect in the repeat runs, not every such curve was filed as active; also: series mostly up to about 51 µM)
Chain of Thyrotropin-releasing hormone receptor (Homo sapiens) (P34981 whole entry, looked up): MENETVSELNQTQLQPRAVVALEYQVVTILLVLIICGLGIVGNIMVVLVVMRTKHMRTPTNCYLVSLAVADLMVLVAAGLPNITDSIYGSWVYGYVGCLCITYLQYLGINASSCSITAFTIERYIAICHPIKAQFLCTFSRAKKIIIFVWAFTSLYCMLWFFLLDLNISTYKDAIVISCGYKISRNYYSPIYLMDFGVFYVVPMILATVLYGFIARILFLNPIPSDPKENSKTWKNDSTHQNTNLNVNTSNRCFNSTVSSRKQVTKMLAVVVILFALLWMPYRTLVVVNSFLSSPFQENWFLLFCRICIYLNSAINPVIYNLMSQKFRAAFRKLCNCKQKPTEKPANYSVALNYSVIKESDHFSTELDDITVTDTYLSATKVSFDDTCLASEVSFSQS
Method in brief: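 TRHR-expressing HEK293 cells loaded with calcium dye for 2 h at 37 C; compounds pre-incubated 5 min at room temperature before TRH challenge at 1 nM final. Intracellular calcium fluorescence read kinetically for 3 min; 15 concentrations in triplicate.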

[12] = target: Estrogen receptor beta (Homo sapiens) (UniProt Q92731); assay: qHTS assay to identify small molecule agonists of the estrogen receptor beta (ER-beta) signaling pathway (AID 1259377; active = well fitted activation curve with a large enough effect in the signal ratio in the repeat runs, not every such curve was filed as active; the % refers to the signal ratio)
Chain of Estrogen receptor beta (Homo sapiens) (Q92731 whole entry, looked up): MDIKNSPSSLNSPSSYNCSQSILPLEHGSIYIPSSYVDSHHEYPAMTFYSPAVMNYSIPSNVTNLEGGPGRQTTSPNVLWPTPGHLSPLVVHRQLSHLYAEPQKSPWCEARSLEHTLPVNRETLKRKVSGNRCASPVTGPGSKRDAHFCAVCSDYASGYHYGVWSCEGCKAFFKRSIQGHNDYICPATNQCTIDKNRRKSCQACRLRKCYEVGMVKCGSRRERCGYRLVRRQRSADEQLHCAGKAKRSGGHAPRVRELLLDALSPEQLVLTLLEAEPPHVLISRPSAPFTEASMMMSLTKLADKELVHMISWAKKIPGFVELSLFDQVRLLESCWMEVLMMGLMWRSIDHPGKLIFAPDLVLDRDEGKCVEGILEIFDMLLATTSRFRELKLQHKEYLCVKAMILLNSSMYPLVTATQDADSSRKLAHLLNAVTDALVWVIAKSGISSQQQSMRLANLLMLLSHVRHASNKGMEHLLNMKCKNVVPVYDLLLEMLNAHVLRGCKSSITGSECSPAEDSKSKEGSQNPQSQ
Method in brief: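 A UAS-controlled beta-lactamase reporter in ER-beta-UAS-bla HEK293T cells reports receptor activation. Compounds act for 16 hr at 37C in 2% charcoal-stripped serum, and a FRET substrate is read by fluorescence after 2 hours.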

[13] = target: Estrogen receptor beta (Homo sapiens) (UniProt Q92731); assay: qHTS assay to identify small molecule antagonists of the estrogen receptor beta (ER-beta) signaling pathway (AID 1259378; active = well fitted inhibition curve with a large enough effect in the signal ratio in the repeat runs, not every such curve was filed as active; the % refers to the signal ratio)
Method in brief: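 ER-beta-UAS-bla HEK293T cells in 2% charcoal-stripped FBS medium treated with compound plus 1nM final 17-beta-estradiol for 16 hr at 37C. Beta-lactamase reporter read by FRET substrate fluorescence after 2 hours at room temperature.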

[14] = target: Androgen receptor (Homo sapiens) (UniProt P10275); assay: qHTS assay to identify small molecule agonists of the androgen receptor (AR) signaling pathway in the presence of an antagonist (AID 1259381; calls by dose curve; also: nearly all actives have a fitted effect of over 15% in size)
Chain of Androgen receptor (Homo sapiens) (P10275 whole entry, looked up): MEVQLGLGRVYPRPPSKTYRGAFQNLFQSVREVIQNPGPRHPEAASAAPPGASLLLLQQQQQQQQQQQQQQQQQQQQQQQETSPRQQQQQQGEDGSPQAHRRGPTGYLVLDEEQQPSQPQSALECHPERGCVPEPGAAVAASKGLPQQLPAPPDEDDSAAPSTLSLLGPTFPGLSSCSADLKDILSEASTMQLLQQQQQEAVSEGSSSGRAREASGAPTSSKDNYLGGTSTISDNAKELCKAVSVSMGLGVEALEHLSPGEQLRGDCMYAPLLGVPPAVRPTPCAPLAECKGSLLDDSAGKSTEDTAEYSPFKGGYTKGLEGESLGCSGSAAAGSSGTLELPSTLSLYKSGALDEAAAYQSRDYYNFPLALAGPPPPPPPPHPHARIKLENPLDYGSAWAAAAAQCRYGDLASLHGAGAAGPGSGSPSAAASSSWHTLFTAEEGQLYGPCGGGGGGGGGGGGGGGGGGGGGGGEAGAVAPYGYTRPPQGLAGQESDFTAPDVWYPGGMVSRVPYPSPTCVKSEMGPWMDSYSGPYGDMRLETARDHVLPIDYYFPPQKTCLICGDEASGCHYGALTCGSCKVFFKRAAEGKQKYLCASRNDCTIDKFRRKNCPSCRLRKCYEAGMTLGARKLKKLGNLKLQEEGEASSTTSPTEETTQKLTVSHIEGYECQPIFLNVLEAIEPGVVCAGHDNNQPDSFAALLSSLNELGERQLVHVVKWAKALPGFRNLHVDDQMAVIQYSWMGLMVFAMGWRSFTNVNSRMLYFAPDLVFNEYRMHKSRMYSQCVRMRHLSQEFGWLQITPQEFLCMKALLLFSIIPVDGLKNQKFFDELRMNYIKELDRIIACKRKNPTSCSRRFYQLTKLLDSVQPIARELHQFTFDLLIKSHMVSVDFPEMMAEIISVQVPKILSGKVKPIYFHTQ
Method in brief: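 MDA-kb2 cells carrying MMTV-luciferase (AR/GR responsive), 3,000 cells/well, co-treated with 3.0 uM nilutamide final. Compounds at 15 concentrations, 16 hr at 37C without CO2. Luciferase luminescence read after 30 min with ONE-Glo.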

[15] = target: Estrogen receptor (Homo sapiens) (UniProt P03372); assay: qHTS assay to identify small molecule agonists of the estrogen receptor alpha (ER-alpha) signaling pathway in the presence of an antagonist (AID 1259383; calls by dose curve; also: top concentration of the series differs between compounds; nearly all actives have a fitted effect of over 15% in size)
Chain of Estrogen receptor (Homo sapiens) (P03372 whole entry, looked up): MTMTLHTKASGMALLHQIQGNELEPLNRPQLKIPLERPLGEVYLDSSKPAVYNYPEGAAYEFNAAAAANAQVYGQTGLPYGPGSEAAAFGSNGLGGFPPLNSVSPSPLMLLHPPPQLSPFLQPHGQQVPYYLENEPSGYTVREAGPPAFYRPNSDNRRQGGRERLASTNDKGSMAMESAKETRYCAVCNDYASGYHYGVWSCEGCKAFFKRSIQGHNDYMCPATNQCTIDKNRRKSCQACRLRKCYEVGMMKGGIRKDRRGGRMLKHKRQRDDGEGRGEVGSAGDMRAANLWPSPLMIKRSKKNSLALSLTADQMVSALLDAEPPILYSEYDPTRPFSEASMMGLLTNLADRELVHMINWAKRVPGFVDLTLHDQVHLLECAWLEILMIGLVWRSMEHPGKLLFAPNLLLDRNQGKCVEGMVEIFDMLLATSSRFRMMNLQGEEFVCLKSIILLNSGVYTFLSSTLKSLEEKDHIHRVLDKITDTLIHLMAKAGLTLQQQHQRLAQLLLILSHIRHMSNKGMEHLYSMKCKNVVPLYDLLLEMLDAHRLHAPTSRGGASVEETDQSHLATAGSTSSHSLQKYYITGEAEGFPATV
Method in brief: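 VM7Luc4E2 cells express endogenous full-length ER-alpha with an ERE-luciferase reporter and were hormone-deprived for 5 days. Compounds at 15 concentrations were added with 10.0nM ICI-182,780 for 22hr at 37C. Luminescence was read with ONE-Glo.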

[16] = qHTS assay to identify small molecule agonists or antagonists of the thyroid stimulating hormone receptor (TSHR) signaling pathway - wild type cell line counter screen (AID 1259384; calls by dose curve)
Method in brief: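 Wild-type Hek293 cells, 800/well, 18 h at 37C, then compound with Ro20-1724 for 30 min RT. cAMP by HTRF (cAMP-d2/anti-cAMP cryptate), 1 h RT, fluorescence read. 15 concentrations, triplicates.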

[17] = target: Progesterone receptor (Homo sapiens) (UniProt P06401); assay: qHTS assay to identify small molecule antagonists of the progesterone receptor (PR) signaling pathway (AID 1346795; active = well fitted inhibition curve with a large enough effect in the signal ratio in the repeat runs, not every such curve was filed as active; the % refers to the signal ratio; also: potency is read from the fitted curve at half-maximal effect)
Method in brief: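 HEK293T PR-UAS-bla reporter cells in charcoal-stripped serum (2%) received compound after a 6 hr settling period, followed by R5020 agonist at 1 nM final; 16 hr incubation preceded the FRET substrate step and fluorescence measurement.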

[18] = qHTS assay to identify small molecule antagonists of the sonic hedgehog signaling (Shh) pathway (AID 1259369; calls by dose curve; also: nearly all actives have a fitted effect of over 45% in size; also: potency is read from the fitted curve at half-maximal effect)
Method in brief: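 NIH/3T3-derived Gli1-Luc reporter cells plated 4 h, dosed with compound, then stimulated with conditioned medium for 24 h at 37 C. Firefly luciferase luminescence read after 30 min with detection reagent at room temperature.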

[19] = target: Thyrotropin receptor (Homo sapiens) (UniProt P16473); assay: qHTS assay to identify small molecule antagonists of the thyroid stimulating hormone receptor (TSHR) signaling pathway (AID 1259385; calls by dose curve; also: nearly all actives have a fitted effect of over 20% in size)
Chain of Thyrotropin receptor (Homo sapiens) (P16473 whole entry, looked up): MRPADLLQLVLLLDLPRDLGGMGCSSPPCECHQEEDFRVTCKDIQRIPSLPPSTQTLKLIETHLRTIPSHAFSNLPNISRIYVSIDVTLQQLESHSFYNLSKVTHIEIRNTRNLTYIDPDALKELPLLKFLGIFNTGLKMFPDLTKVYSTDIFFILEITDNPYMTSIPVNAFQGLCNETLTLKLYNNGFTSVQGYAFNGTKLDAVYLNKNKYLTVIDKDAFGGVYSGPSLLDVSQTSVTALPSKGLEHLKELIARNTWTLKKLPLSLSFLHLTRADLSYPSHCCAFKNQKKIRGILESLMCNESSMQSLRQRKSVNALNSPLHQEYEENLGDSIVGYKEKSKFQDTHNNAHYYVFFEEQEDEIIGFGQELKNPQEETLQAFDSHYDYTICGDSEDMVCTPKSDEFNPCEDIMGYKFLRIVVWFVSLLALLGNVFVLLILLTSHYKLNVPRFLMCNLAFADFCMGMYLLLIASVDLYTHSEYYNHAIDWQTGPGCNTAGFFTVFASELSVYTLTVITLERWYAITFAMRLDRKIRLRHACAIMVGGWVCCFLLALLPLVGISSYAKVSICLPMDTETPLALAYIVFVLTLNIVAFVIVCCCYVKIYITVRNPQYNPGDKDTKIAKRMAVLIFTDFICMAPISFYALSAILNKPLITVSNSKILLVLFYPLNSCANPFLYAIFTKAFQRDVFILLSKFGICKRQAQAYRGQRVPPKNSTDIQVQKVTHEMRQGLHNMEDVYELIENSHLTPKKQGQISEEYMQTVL
Method in brief: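 TSHR-HEK293 cells (800/well) plated 18 h, then compounds with Ro20-1724 and TSH at 1.5 ng/mL final, 30 min at room temperature. cAMP quantified by HTRF (cAMP-d2/anti-cAMP-cryptate, 1 h); 15 concentrations in triplicate.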

[20] = target: Thyrotropin-releasing hormone receptor (Homo sapiens) (UniProt P34981); assay: qHTS assay to identify small molecule agonists of the thyrotropin-releasing hormone receptor (TRHR) signaling pathway (AID 1346891; calls by dose curve; also: series mostly up to about 58 µM)
Method in brief: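 Agonist-mode calcium mobilisation screen: TRHR-transfected HEK293 cells cultured overnight (18 h), dye-loaded for 2 h at 37 °C, exposed to compounds, and monitored by fluorescence for 3 min.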

Measured: Potency

CC(C)C(=O)c1c(C(C)C)nn2ccccc12
inactive: [1] | [2] | [3] | [4] | [5] | [6] | [7] | [8] | [9] | [10] | [11]

C#CC(C)(CC)OC(=O)c1ccccc1C(=O)O (configuration not stated)
not listed: [6] | [11] | [18] | [19] | [20]
inactive: all other assays above

COC(=O)[C@H]1[C@H]2C[C@@H]3c4[nH]c5cc(OC)ccc5c4CCN3C[C@H]2C[C@@H](OC(=O)c2cc(OC)c(OC)c(OC)c2)[C@@H]1OC
inactive: [1] | [16] | [19] | [4] | [5] | [6] | [7] | [8] | [9]
active: [18] 12.2 µM and 15.8 µM and 23.7 µM | [2] 8.62 µM and 9.96 µM and 11.9 µM

CC[C@H]1CN2CCc3cc(OC)c(OC)cc3[C@@H]2C[C@@H]1C[C@H]1NCCc2cc(OC)c(OC)cc21
active: [18] 8.7 nM and 2.7 nM | [1] 194 nM | [4] 38.7 µM | [17] 772 nM
inactive: [2] | [3] | [5] | [6] | [7] | [8] | [9] | [10]

CN(C)c1ccc2nc3ccc(=[N+](C)C)cc-3sc2c1
inactive: [15] | [5] | [6] | [7] | [8] | [9] | [10] | [11] | [20]
active: [18] 739 nM and 1.09 µM and 596 nM | [1] 3.3 µM and 6.86 µM and 4.22 µM | [2] 2.08 µM and 27.3 µM and 3.76 µM | [4] 33 µM and 27.3 µM and 15 µM

NNCCc1ccccc1
not listed: [12] | [13] | [14] | [15] | [17]
inactive: all other assays above

c1cc(C(c2ccc(OCC3CO3)cc2)C(c2ccc(OCC3CO3)cc2)c2ccc(OCC3CO3)cc2)ccc1OCC1CO1 (configuration not stated)
not listed: [2] | [10] | [12] | [13] | [14]
inactive: all other assays above
